# Assay results published in PubChem BioAssay.
# Values joined by “and” are separate entries in the source; they are usually repeats but may differ in a detail not shown here. Equal entries are not always repeated. Active and inactive are the calls of the source. Unless noted, no rule for the calls is given here.
# Columns and labels:
# [1] = system: Aerobactin synthetase IucA (Klebsiella pneumoniae); assay: inhibition of K. pneumoniae IucA enzyme – biochemical, Tocris library, absorbance (AID 1345561); settings: purified IucA enzyme assay, absorbance (OD) read-out; stronger effect = lower value;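 tested at 8 µM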;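 also: 100% = enzyme without compound and 0% = no enzyme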
# [2] = viability loss with induced miR-34 in A549 – imaging, A549 dox-inducible miR-34, nuclei and caspase counts, primary screen (AID 1347080;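 active = compounds whose cell count with miR-34 switched on is under 0.7 times the count with it off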); settings: A549 miR-34 inducible, Hoechst nuclei count, 48 h
# [3] = galactose survival enhancers in mitochondrial complex I cybrids – cell-based, galactose medium, ATP luminescence, primary screen (AID 1645843;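 active = z-score of at least 1.8 in each of two replicates, scored against plate mean and spread of sample wells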;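 also: positive z means more ATP and so rescue of galactose-driven cybrid death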); settings: complex I mutant cybrid cells, 72 h, stronger effect = higher value
# [4] = compounds altering circadian rhythm period length – cell-based, LOPAC library, luminescence reporter (AID 2774); settings: circadian reporter cells, at 7 µM, actives lie on both sides;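 also: values are relative to mean of DMSO wells on each plate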
# [5] = system: Aerobactin synthetase IucA (Klebsiella pneumoniae, hypervirulent); assay: biochemical IucA inhibition screen of LOPAC library by absorbance (AID 1346212); settings: IucA enzyme assay, absorbance (OD) readout; stronger effect = lower value;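 tested at 8 µM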;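 also: 100% = no compound wells and 0% = no enzyme wells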
# [6] = system: Hepatitis C virus NS3 helicase; assay: blockers of NS3h binding to ssDNA – biochemical, fluorescence polarization, LOPAC1280 library, primary screen (AID 687035; in the data active = inhibition above about 37%); settings: Purified HCV NS3 helicase, Cy5-dT15 ssDNA binding fluorescence polarization; stronger effect = higher value; concentration not given here
# [7] = compounds altering Cy5-DNA-NS3h complex signal – biochemical, LOPAC1280, artefact control for HCV NS3 helicase inhibitor project (AID 687037); settings: Cy5-DNA-NS3h complex fluorescence interference counterscreen
# [8] = blockers of cellular phospholipid synthesis – cell-based, LOPAC library, screen 4, primary screen (AID 1347384); settings: animal cells, phospholipid biosynthesis inhibition screen; at 10 µM
# [9] = compounds altering viability of human ES cells (AID 493140); settings: human embryonic stem cell survival screen; stronger effect = higher value;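 also: cells exposed to compounds for four days before counting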
# [10] = P. berghei load reduction in hepatocytes – cell-based, HepG2, luciferase luminescence, HepG2 viability, primary screen (AID 624349; in the data active = parasite load remaining mostly below about 12%, no sharp cut-off; inactive = mostly above about 10%;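 also: 100% = mean of DMSO negative control wells on the same plate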); settings: P. berghei liver stage in HepG2, luciferase luminescence, concentration not given here; parasite load remaining: stronger effect = lower value; viability: measured here: HepG2 viability without parasites
# [11] = MELAS cybrid and Rieske KO viability enhancers – cell-based, MELAS cybrids, Rieske KO mouse fibroblasts, CellTiter-Glo, primary screen (AID 1508586;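 active = mean z-score across replicates of 1.96 or higher in either the MELAS or the Rieske mutant cell line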;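 also: z relative to plate mean and SD of compound and empty wells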); settings: low glucose
# [12] = stronger effect = lower value, cell number ratio, induced over uninduced
# [13] = measured here: relative caspase fold change +Dox/-Dox
# [14] = measured here: total cells with miR-34 induction, stronger effect = lower value
# [15] = measured here: total cells without miR-34 induction
smiles,measurement,setting,value
O=C(O)CCC(CP(=O)(O)O)C(=O)O (configuration not stated),remaining activity,[1],113% (inactive)
same,fold change,[2]; [12],0.917 (inactive)
same,fold change,[2]; [13],0.521
same,cell count,[2]; [14],9040
same,cell count,[2]; [15],9860
same,z-score,[3],-0.22 (inactive)
COC1(C[S@@](=O)c2ccccc2)CCN(CCc2c[nH]c3ccc(F)cc23)CC1,remaining activity,[1],113% (inactive)
same,fold change,[2]; [12],0.956 (inactive)
same,fold change,[2]; [13],1.03
same,cell count,[2]; [14],8390
same,cell count,[2]; [15],8770
same,z-score,[3],-0.4 (inactive)
C=CCN1CC[C@]23c4c5ccc(O)c4O[C@H]2/C(=N/NC(=O)c2ccccc2)CC[C@@]3(O)[C@H]1C5,period change,[4],0.215 h (inactive)
same,remaining activity,[1],115% (inactive)
same,remaining activity,[5],116% (inactive)
same,fold change,[2]; stronger effect = lower value,0.994 (inactive)
same,fold change,[2]; [13],0.667
same,cell count,[2]; [14],9120
same,cell count,[2]; [15],9170
same,z-score,[3],-0.33 (inactive)
CN1C2CCC1CC(OC(=O)c1cc(Cl)cc(Cl)c1)C2 (configuration not stated),period change,[4],-0.075 h (inactive)
same,inhibition,[6],-7% (inactive)
same,fluorescence ratio (interference),[7],0.9 (inactive)
same,remaining activity,[1],82.7% (inactive)
same,fold change,[2]; stronger effect = lower value,1.08 (inactive) and 0.937 (inactive)
same,fold change,[2]; [13],1.35 and 0.719
same,cell count,[2]; [14],8680 and 8550
same,cell count,[2]; [15],8070 and 9130
same,outcome,[8],inactive
same,z-score,[3],-0.22 (inactive) and 0.04 (inactive)
Fc1ccc(C(OCCN2CCN(C/C=C/c3ccccc3)CC2)c2ccc(F)cc2)cc1,remaining activity,[1],116% (inactive)
same,fold change,[2]; [12],0.843 (inactive)
same,fold change,[2]; [13],1.03
same,cell count,[2]; [14],2280
same,cell count,[2]; [15],2710
same,z-score,[3],-1.23 (inactive)
CC(C(=O)OC1CC2CCC(C1)N2C)c1ccc(Br)cc1 (configuration not stated),remaining activity,[1],87.5% (inactive)
same,fold change,[2]; [12],0.964 (inactive)
same,fold change,[2]; [13],0.964
same,cell count,[2]; [14],8760
same,cell count,[2]; [15],9090
same,z-score,[3],-0.795 (inactive)
CC(N)Cc1c[nH]c2ccc(OCc3cccs3)cc12 (configuration not stated),period change,[4],-0.015 h (inactive)
same,inhibition,[6],-2% (inactive)
same,fluorescence ratio (interference),[7],0.9 (inactive)
same,remaining activity,[1],105% (inactive)
same,fold change,[2]; stronger effect = lower value,1.09 (inactive) and 1.04 (inactive) and 0.983 (inactive)
same,fold change,[2]; [13],0.892 and 0.841 and 0.895
same,cell count,[2]; [14],9650 and 5700 and 7970
same,cell count,[2]; [15],8810 and 5500 and 8110
same,outcome,[8],inactive
same,z-score,[3],-0.655 (inactive) and -0.22 (inactive)
C[N+]1(C)CCc2cc3c(cc2[C@H]1[C@@H]1OC(=O)c2c1ccc1c2OCO1)OCO3,period change,[4],-0.02 h (inactive)
same,inhibition,[6],-3% (inactive)
same,fluorescence ratio (interference),[7],1 (inactive)
same,remaining activity,[1],123% (inactive) and 114% (inactive)
same,remaining activity,[5],119% (inactive)
CCCN(CCC)C1CCc2cccc(O)c2C1 (configuration not stated),period change,[4],-0.07 h (inactive)
same,inhibition,[6],2% (inactive)
same,fluorescence ratio (interference),[7],1 (inactive)
same,remaining activity,[1],106% (inactive)
same,fold change,[2]; stronger effect = lower value,0.975 (inactive) and 0.957 (inactive)
same,fold change,[2]; [13],0.862 and 0.742
same,cell count,[2]; [14],10400 and 8490
same,cell count,[2]; [15],10700 and 8870
same,outcome,[8],inactive
same,z-score,[3],0.025 (inactive) and -0.42 (inactive)
CC(C)[C@@]1(NC(=O)[C@@H]2C[C@@H]3c4cccc5[nH]cc(c45)C[C@H]3N(C)C2)O[C@@]2(O)[C@@H]3CCCN3C(=O)[C@H](Cc3ccccc3)N2C1=O,period change,[4],0.005 h (inactive)
same,survival,[9],11.8 (inactive)
same,parasite load remaining,[10],54.5% (inactive) and 64.8% (inactive) and 17.1% (inactive)
same,viability,[10],93% and 73.6% and 61.5%
same,remaining activity,[1],88.2% (inactive)
same,remaining activity,[5],120% (inactive)
same,fold change,[2]; stronger effect = lower value,0.784 (inactive) and 0.954 (inactive) and 0.887 (inactive)
same,fold change,[2]; [13],1.05 and 0.961 and 0.856
same,cell count,[2]; [14],6690 and 7710 and 8510
same,cell count,[2]; [15],8530 and 8070 and 9590
same,z-score,"[11]; MELAS cybrid survival, CellTiter-Glo 48 h, stronger effect = higher value",-0.553 (inactive)
same,z-score,"[11]; Rieske KO mouse fibroblast survival, CellTiter-Glo 72 h",0.653
same,z-score,[3],-0.045 (inactive) and 0.13 (inactive)
C=CCN1CC[C@]2(C)c3cc(O)ccc3CC1[C@@H]2C,remaining activity,[1],113% (inactive)
same,fold change,[2]; stronger effect = lower value,0.961 (inactive)
same,fold change,[2]; [13],0.641
same,cell count,[2]; [14],8610
same,cell count,[2]; [15],8960
same,z-score,[3],0.05 (inactive)
CN(C(=O)Cc1ccc(Cl)c(Cl)c1)[C@H](CN1CCCC1)c1ccccc1,remaining activity,[1],98.2% (inactive)
same,fold change,[2]; [12],0.987 (inactive)
same,fold change,[2]; [13],0.762
same,cell count,[2]; [14],7540
same,cell count,[2]; [15],7640
same,z-score,[3],-0.625 (inactive)
O=C1Nc2ccccc2C2(CCN(CCc3ccc(C(F)(F)F)cc3)CC2)O1,remaining activity,[1],102% (inactive)
same,fold change,[2]; [12],1.06 (inactive)
same,fold change,[2]; [13],0.675
same,cell count,[2]; [14],4790
same,cell count,[2]; [15],4500
same,z-score,[3],-0.66 (inactive)
C[C@H](N)Cn1ccc2cc(F)c(Cl)cc21,remaining activity,[1],103% (inactive)
same,fold change,[2]; [12],0.874 (inactive)
same,fold change,[2]; [13],1.05
same,cell count,[2]; [14],7990
same,cell count,[2]; [15],9140
same,z-score,[3],-0.575 (inactive)
CCCCCCC[n+]1ccc(-c2cc[n+](CCCCCCC)cc2)cc1,remaining activity,[1],77% (inactive)
same,fold change,[2]; [12],1.13 (inactive)
same,fold change,[2]; [13],1.23
same,cell count,[2]; [14],1940
same,cell count,[2]; [15],1710
same,z-score,[3],-1.1 (inactive)
Cc1nc(N)sc1CCN,remaining activity,[1],88.4% (inactive)
same,fold change,[2]; [12],0.919 (inactive)
same,fold change,[2]; [13],1.01
same,cell count,[2]; [14],8020
same,cell count,[2]; [15],8730
same,z-score,[3],0.195 (inactive)
c1ccc(C2CNCc3ccccc32)cc1 (configuration not stated),remaining activity,[1],117% (inactive)
same,fold change,[2]; [12],0.949 (inactive)
same,fold change,[2]; [13],0.998
same,cell count,[2]; [14],8070
same,cell count,[2]; [15],8500
same,z-score,[3],-0.455 (inactive)
